Only some compounds are listed: those with a hit (about 12% of all), similar ones and a draw of the others.
JMJD2A Tudor inh – qHTS Assay for Inhibitors of JMJD2A-Tudor Domain; AlphaScreen JMJD2A-Tudor / H3K4me3 peptide binding; actives 4.4% (n = 390,000); Potency, µM (series often up to 114 µM), usual class: inhibitors; Lysine-specific demethylase 4A (Homo sapiens), O75164; also: nearly all actives have a fitted effect of over 50% in size
TDP1 block – qHTS Assay for Inhibitors of Tyrosyl-DNA Phosphodiesterase (TDP1); Tyrosyl-DNA phosphodiesterase 1 (Homo sapiens), Q9NUW8; recombinant TDP1, AlphaScreen DNA substrate cleavage; Potency, µM (series often up to 130 µM), hits mostly inhibitors; actives 0.28% (n = 350,000); also: nearly all actives have a fitted effect of over 40% in size
Target sequence (Q9NUW8 whole entry, looked up): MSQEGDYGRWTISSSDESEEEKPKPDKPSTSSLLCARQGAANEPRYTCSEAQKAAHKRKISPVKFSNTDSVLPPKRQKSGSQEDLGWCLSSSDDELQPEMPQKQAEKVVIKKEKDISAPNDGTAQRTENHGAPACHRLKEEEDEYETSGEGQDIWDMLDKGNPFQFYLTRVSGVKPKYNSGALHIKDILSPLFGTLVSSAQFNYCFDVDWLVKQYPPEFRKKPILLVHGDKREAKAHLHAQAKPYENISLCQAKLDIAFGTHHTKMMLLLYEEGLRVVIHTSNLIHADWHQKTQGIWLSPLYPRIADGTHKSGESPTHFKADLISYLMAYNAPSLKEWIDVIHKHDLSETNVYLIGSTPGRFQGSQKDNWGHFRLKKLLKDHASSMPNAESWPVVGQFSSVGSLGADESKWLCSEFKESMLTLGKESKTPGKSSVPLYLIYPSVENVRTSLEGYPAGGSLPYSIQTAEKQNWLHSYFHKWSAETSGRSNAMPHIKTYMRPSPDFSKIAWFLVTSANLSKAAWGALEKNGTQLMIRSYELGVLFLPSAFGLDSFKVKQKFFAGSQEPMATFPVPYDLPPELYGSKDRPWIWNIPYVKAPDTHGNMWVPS
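Here, a 5' biotin and 3' phosphotyrosine-FITC DNA oligonucleotide reports Tdp1 activity: intact substrate bridges AlphaScreen beads, while cleavage leaves a 3' phosphate and drops signal. All incubations at room temperature.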
G9a inh – qHTS Assay for Inhibitors of Histone Lysine Methyltransferase G9a; G9a H3K9 monomethylation, AlphaScreen, 2 h; AID 504332, 2011; Histone-lysine N-methyltransferase EHMT2 (Homo sapiens), Q96KQ7; Potency, µM (titrated, usually from 102 µM), most hits filed as inhibitors; actives 8.8% (n = 350,000); also: nearly all actives have a fitted effect of over 75% in size
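Signal arises when biotinylated H3K9 peptide, once monomethylated, bridges streptavidin donor and antibody-captured acceptor beads. Enzyme at 20 nM was preincubated 15 min with test compounds; peptide 500 nM and SAM 20 uM then reacted for 2 h.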
BAZ2B block – qHTS Assay for Inhibitors of BAZ2B; AlphaScreen BAZ2B-H3K14Ac peptide displacement; Bromodomain adjacent to zinc finger domain protein 2B (Homo sapiens), Q9UIF8; AID 504333, 2011; Potency, µM (titrated, usually from 114 µM), hits mostly inhibitors; actives 4.4% (n = 360,000); also: nearly all actives have a fitted effect of over 60% in size
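Complex of BAZ2B and biotin-H3K14Ac (50 nM apiece) forms over 30 min at RT, then faces library compounds up to 110 uM for another 30 min; AlphaScreen beads added, 20 min dark incubation, luminescence read.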
Sfp inh – qHTS Assay for Inhibitors of Bacillus subtilis Sfp phosphopantetheinyl transferase (PPTase); Biochemical Sfp PPTase activity, qHTS; Potency, µM, actives largely listed as inhibitors; actives 3.5% (n = 310,000);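 also: the enzyme is Sfp with the accession as filed and its product quenches rhodamine fluorescence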
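Compounds were incubated with enzyme (final 15 nM) for 15 min at room temperature before substrate addition started the reaction. Fluorescence at 525 nm excitation, 598 nm emission was recorded immediately and after 30 minutes.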
HP1b binding inh – HTS for Inhibitors of HP1-beta Chromodomain Interactions with Methylated Histone Tails | AlphaScreen HP1-beta / biotin-H3K9me3 peptide binding | Potency, µM (titrated, usually from 114 µM), actives largely listed as inhibitors | actives 0.56% (n = 390,000); also: nearly all actives have a fitted effect of over 70% in size
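HP1-beta protein (50 nM final) preincubated 30 min at room temperature with biotinylated H3(1-18)K9me3 peptide (50 nM) in PBS pH 7.4, 0.01% Tween-20, then compound added for 30 min. AlphaScreen streptavidin donor/nickel chelate acceptor beads (10 ug/mL final), 30 min dark, luminescence read.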
Of the large screens only hits and unclear results are named; the others gave an inactive call. Calls follow the shape of the dose curve; as a rule, active = well fitted curve in the direction sought with a large enough effect; inconclusive = small, poorly fitted or top-dose-only effect, or another doubt; inactive = no such curve, though single readings can be large; an effect the other way counts as inactive or inconclusive.

COc1ccc(/C=C/C(=O)NC(=S)N2CCCCC2)cc1OC	G9a inh inconclusive
COc1ccc(OC)c(-n2c(=S)[nH]c3cc(C(=O)NCCCN4CCCC4=O)ccc3c2=O)c1	G9a inh 28µM, Sfp inh inconclusive (no result: JMJD2A Tudor inh, HP1b binding inh)
CCCN1C(=O)/C(=C\c2ccncc2)SC1=Nc1ccccc1	JMJD2A Tudor inh inconclusive, G9a inh inconclusive, BAZ2B block inconclusive
O=C(O)c1ccccc1SC1=NS(=O)(=O)c2ccccc21	none (no result: TDP1 block, G9a inh, BAZ2B block, Sfp inh, HP1b binding inh)
COc1cc(C(C#N)N2CCC(c3ccccc3)=N2)ccc1O (stereo not given)	G9a inh 10µM (no result: TDP1 block)
COc1ccc(S(=O)(=O)C(C#N)c2nc3ccccc3nc2N2CCCC(C)C2)cc1 (stereo not given)	JMJD2A Tudor inh inconclusive, G9a inh inconclusive, BAZ2B block 44.7µM, HP1b binding inh inconclusive
Cc1cccc(N(CC(=O)NC2CCCCC2)C(=O)CCC(=O)Nc2nccs2)c1	none
COc1ccc(NC(=S)NCCN2CCOCC2)c(OC)c1	none (no result: TDP1 block, G9a inh, BAZ2B block, Sfp inh)
O=C(C1CCCN(S(=O)(=O)c2ccc(F)cc2)C1)N1CCCCCC1 (stereo not given)	none
COc1ccc(S(=O)(=O)N2CCOCC2)cc1NC(=O)Cc1sc(C)nc1-c1ccc(F)cc1	G9a inh 50µM (no result: Sfp inh)
O=[N+]([O-])c1cccnc1N1CCN(c2ccc(F)cc2)CC1	JMJD2A Tudor inh 25µM, G9a inh 45µM, BAZ2B block 40µM, HP1b binding inh 45µM
COc1ccc(S(=O)(=O)NCC(c2ccc3c(c2)OCO3)N2CCN(C)CC2)cc1OC (stereo not given)	G9a inh 50.1µM (no result: TDP1 block, Sfp inh)
CCC(C)NCCOc1ccc(Br)cc1 (stereo not given)	JMJD2A Tudor inh 3.55µM, G9a inh 12.6µM, BAZ2B block inconclusive, HP1b binding inh inconclusive
CC(=O)N1CCC2(CCN(Cc3cc(C(F)(F)F)cc(C(F)(F)F)c3)CC2)CC1	none (no result: JMJD2A Tudor inh, TDP1 block, BAZ2B block, HP1b binding inh)
Oc1c(/C=N/Nc2cccc3cccnc23)ccc2ccccc12	G9a inh inconclusive
Cc1cc[n+](-c2[nH]c(=O)sc2/C=N/N=C(\[O-])CCn2c3ccccc3c3ccccc32)cc1	JMJD2A Tudor inh inconclusive, BAZ2B block inconclusive
C=CCNc1nc(-c2cc3ccccc3o2)cs1	G9a inh 11µM, BAZ2B block inconclusive, Sfp inh inconclusive
COc1cc2c(cc1OC)CN(c1ccc(F)cc1[N+](=O)[O-])CC2	JMJD2A Tudor inh 50.1µM, G9a inh 35.5µM, BAZ2B block 39.8µM, Sfp inh 25.1µM, HP1b binding inh inconclusive (no result: TDP1 block)
CCOC(=O)c1nnc2c(-c3ccc(OC)cc3)c(C)nn2c1N	none (no result: Sfp inh)
CC(=O)Nc1ccc(-c2csc(NC(=O)Cc3cccc(F)c3)n2)cc1	none
COc1ccccc1N1CCN(C2CCCN(C(=O)CCC(C)=O)C2)CC1 (stereo not given)	none (no result: TDP1 block)
Oc1c(Br)cc(Br)cc1/C=N/n1c(-c2ccccc2)n[nH]c1=S	JMJD2A Tudor inh 40µM, BAZ2B block inconclusive, Sfp inh inconclusive, HP1b binding inh inconclusive (no result: TDP1 block)
CC1Cc2cc(S(=O)(=O)N3CCC(C(=O)Nc4ccccn4)CC3)ccc2N1C(=O)C1CCC1 (stereo not given)	none
CCN(CC)S(=O)(=O)c1ccc(N2CCCC2)c(NC(=O)c2ccc(OC)cc2OC)c1	G9a inh 28.2µM, Sfp inh 79.4µM
O=C(NCCCO)/C(=C\c1ccco1)NC(=O)c1ccc(Br)o1	G9a inh 28µM
O=C(CNC(=S)N(Cc1ccccc1)Cc1cccnc1)N1CCOCC1	none
COc1cccc(CNC(=O)CCCN2C(=O)CSc3c2c(C)nn3-c2ccccc2)c1OC	none (no result: Sfp inh)
COc1ccc2c3c(ccc2c1)C(=O)/C(=C/O)CC3	JMJD2A Tudor inh 7.94µM, HP1b binding inh 35.5µM (no result: TDP1 block, G9a inh, BAZ2B block, Sfp inh)
CC(C)c1ccc(CN2CCSCC2)cc1	JMJD2A Tudor inh 2.8µM, BAZ2B block inconclusive, HP1b binding inh inconclusive (no result: TDP1 block, G9a inh)
O=C(Cc1ccccc1)NNC(=S)NC(=O)c1cccnc1	JMJD2A Tudor inh 25µM, G9a inh 10µM, Sfp inh inconclusive
CN=C1S/C(=C\c2ccc(N3CCOCC3)cc2C)C(=O)N1C	none
CCOC(=O)C1=C(C)OC(N)=C(C#N)C1c1cccc(C)c1 (stereo not given)	none
CC(=O)NS(=O)(=O)c1ccc(NC(=O)c2ccccn2)cc1	JMJD2A Tudor inh inconclusive, G9a inh 50µM, BAZ2B block 50µM
COc1cccc(N2CC(C(=O)Nc3nnc(SCC(=O)N4CCCC4)s3)CC2=O)c1 (stereo not given)	G9a inh inconclusive
Cc1ccc(C)c(OCCCNC2CCCC2)c1C	JMJD2A Tudor inh 0.79µM, G9a inh 7.1µM, BAZ2B block inconclusive, HP1b binding inh inconclusive
Oc1ccccc1C=Nc1cccc2ccccc12	G9a inh inconclusive
COc1cccc(C(=O)Nc2cc(-c3cn4cccnc4n3)ccc2C)c1	G9a inh 31.6µM
CCOC(=O)c1sc(N/N=C/c2cccc(C)c2)nc1C	none

Screening results deposited in PubChem BioAssay by National Center for Advancing Translational Sciences (NCATS).
